Screening results deposited in PubChem BioAssay by National Center for Advancing Translational Sciences (NCATS).
MCF10A rerep = induces DNA re-replication in MCF 10a normal breast cells; MCF 10A DNA re-replication, Hoechst nuclear intensity, 48 h; Potency, µM (series often up to 46.1 µM), usual class: activators; 2.9% of 350,000 active; note: nearly all actives have a fitted effect of over 50% in size
hERG WT inh = inhibitors of human wildtype KCNH2 potassium channel. Q12809. U2OS, BacMam KCNH2, thallium flux FluxOr; hits give low values. activity change, % at 1.84 µM. 0.37% of 340,000 active. AID 720551;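 active = maximum activity change below -70%; inconclusive = maximum activity change between -70% and -50%; inactive = maximum activity change above -50%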
Target sequence (Q12809 whole entry, looked up): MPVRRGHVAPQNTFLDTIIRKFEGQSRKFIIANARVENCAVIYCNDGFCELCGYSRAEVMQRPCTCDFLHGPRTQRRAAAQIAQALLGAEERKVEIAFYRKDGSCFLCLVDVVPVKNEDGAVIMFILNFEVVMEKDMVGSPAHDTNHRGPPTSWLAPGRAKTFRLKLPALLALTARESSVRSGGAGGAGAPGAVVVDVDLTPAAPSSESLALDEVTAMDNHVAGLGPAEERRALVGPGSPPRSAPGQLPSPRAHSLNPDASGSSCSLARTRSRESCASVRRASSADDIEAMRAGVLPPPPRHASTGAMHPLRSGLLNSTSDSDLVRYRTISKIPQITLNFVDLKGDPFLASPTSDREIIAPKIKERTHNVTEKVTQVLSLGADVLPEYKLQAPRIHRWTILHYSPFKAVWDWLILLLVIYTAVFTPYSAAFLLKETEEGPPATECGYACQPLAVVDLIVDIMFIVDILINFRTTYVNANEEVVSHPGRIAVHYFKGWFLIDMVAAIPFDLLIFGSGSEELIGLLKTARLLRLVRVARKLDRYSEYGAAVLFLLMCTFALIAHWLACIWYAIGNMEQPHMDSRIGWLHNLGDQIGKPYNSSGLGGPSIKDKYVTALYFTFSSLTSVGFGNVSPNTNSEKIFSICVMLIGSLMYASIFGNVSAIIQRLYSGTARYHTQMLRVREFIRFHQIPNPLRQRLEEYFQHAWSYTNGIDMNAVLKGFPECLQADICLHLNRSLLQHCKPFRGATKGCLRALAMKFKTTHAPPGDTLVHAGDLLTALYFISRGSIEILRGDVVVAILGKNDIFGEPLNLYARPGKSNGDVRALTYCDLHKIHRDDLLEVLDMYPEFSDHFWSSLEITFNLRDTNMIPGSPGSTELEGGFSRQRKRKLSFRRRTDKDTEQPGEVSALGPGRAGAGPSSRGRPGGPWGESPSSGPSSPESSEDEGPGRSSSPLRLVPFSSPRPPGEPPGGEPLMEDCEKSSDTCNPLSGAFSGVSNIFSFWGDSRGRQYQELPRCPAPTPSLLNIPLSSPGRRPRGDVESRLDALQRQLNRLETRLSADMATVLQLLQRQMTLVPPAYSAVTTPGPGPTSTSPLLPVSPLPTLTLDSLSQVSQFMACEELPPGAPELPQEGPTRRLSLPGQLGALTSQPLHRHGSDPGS
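U2OS cells were transduced with wild-type KCNH2 virus (2.03 x 10^8 / mL) for 4 h at room temperature, then cultured overnight at 37 C. Thallium flux was read with FluxOr dye. Rate constants were normalized to DMSO controls.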
KB-V1 cytotox = kills drug-selected multidrug resistant KB-V1 cells; KB-V1 MDR cells viability, CellTiter-Glo, 72 h; Potency, µM (doses to about 46.1 µM), usual class: cytotoxic; 3.4% of 400,000 active; AID 1347076; note: nearly all actives have a fitted effect of over 60% in size
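Cytotoxicity via CellTiter-Glo luminescence after 72 h compound exposure at 37 degrees C. Cells: drug-selected KB-V1 line, DMEM phenol-red free plus 10% FBS. Compounds tested at multiple concentrations; normalized data fitted to concentration-effect curves.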
KCNH2 3.1 block = inhibitors of human KCNH2 3.1 potassium channel isoform; activity change, % (tested at about 1.8 µM); AID 720553; 0.95% of 340,000 active; U2OS KCNH2 3.1, thallium flux FluxOr; hits give low values;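 active = maximum activity change below -70%; inconclusive = maximum activity change from -70% to -50%; inactive = maximum activity change above -50%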;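 note: thallium influx rate constant from kinetic fluorescence after stimulation buffer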
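Virally transduced U2OS (3.1 isoform, 4 h infection in dark at RT) → overnight 37 C → FluxOr + Red40 in HBSS/HEPES, 45 min → stimulation buffer, 2 min kinetic read → rate constant vs DMSO controls.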
KB-3-1 cytotox = kills parental KB-3-1 adenocarcinoma cells. KB-3-1 viability, CellTiter-Glo ATP luminescence, 72 h. Potency, µM (titrated, usually from 46.1 µM), actives largely listed as cytotoxic. 1.4% of 400,000 active. AID 1347075; note: nearly all actives have a fitted effect of over 60% in size
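Here the drug-naive KB-3-1 line serves as comparator for MDR sub-line selectivity; cells received compound titrations, 72 h at 37 °C, then CellTiter-Glo readout.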
SW480 rerep = inducers of DNA re-replication in SW480 colon cancer cells; SW480 DNA re-replication, Hoechst DNA content imaging, 48 h; 1.8% of 340,000 active; Potency, µM (series often up to 46.1 µM), usual class: activators; note: nearly all actives have a fitted effect of over 55% in size
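Treated cells incubate 48 hr (37 C, 5% CO2), are stained 40 min with Hoechst, and nuclear fluorescence is enumerated; a rise in nuclei with high DNA signal marks re-replication.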
Of the large screens only hits and unclear results are named; the others gave an inactive call. Sampled rows, rich in hits. Any-hit rate of the full collection: about 7.6%. Unless noted, calls come from the whole dose curve; as a rule, active = well fitted curve in the direction sought with a large enough effect; inconclusive = small, poorly fitted or top-dose-only effect, or another doubt; inactive = no such curve, though single readings can be large; an effect the other way counts as inactive or inconclusive.

CC(C)CC(=O)N1CCN(S(=O)(=O)c2ccc3ccccc3c2)CC1	KB-V1 cytotox 7.3µM, KB-3-1 cytotox inconclusive
CCCOc1ccc(NC(=O)CC2C(=O)N(C)C(=S)N2Cc2cccs2)cc1 (stereo unspecified)	KB-3-1 cytotox inconclusive
O=C(NCCN1CCC(n2c(=O)[nH]c3ccccc32)CC1)c1cccc(Cl)c1	KB-V1 cytotox inconclusive (no result: MCF10A rerep, hERG WT inh, KCNH2 3.1 block, SW480 rerep)
Cc1c(C=O)ccc(N(C)C)c1C	KB-3-1 cytotox inconclusive (no result: MCF10A rerep, hERG WT inh, KCNH2 3.1 block, SW480 rerep)
Cn1c(-c2ccc(F)cc2)cnc1NCc1ccccc1	MCF10A rerep inconclusive, KB-V1 cytotox 20.6µM, KB-3-1 cytotox inconclusive, SW480 rerep inconclusive
Cc1cc(Cl)c(S(=O)(=O)N2CCSCC2)cc1OCC(=O)NC1CCCCC1	MCF10A rerep inconclusive, KB-V1 cytotox 3.7µM, KB-3-1 cytotox inconclusive, SW480 rerep inconclusive
Cc1nc(C)c(/C(O)=C/c2nc3ccccc3oc2=O)s1	MCF10A rerep inconclusive, KB-3-1 cytotox inconclusive, SW480 rerep inconclusive
Cc1noc2ncnc(Sc3ccc(Cl)cc3)c12	MCF10A rerep 12µM, KB-3-1 cytotox inconclusive, SW480 rerep inconclusive
CN1C(=O)c2ccccc2Sc2ccc(NC(=O)N3CCN(c4cccc(Cl)c4)CC3)cc21	none (no result: MCF10A rerep, hERG WT inh, KCNH2 3.1 block, SW480 rerep)
CCN1CCN(C2=C(NS(=O)(=O)c3ccccc3)C(=O)c3ccccc3C2=O)CC1	MCF10A rerep inconclusive, KB-V1 cytotox inconclusive, KB-3-1 cytotox inconclusive, SW480 rerep 18.4µM
COc1ccc(Cn2c(=O)cc(N)n(-c3ccccc3C)c2=O)cc1	MCF10A rerep inconclusive, KB-3-1 cytotox inconclusive, SW480 rerep 14.6µM
O=C(O)c1ccccc1C=NNc1ccc([N+](=O)[O-])cn1	none
Cc1cc(C(=O)COC(=O)c2nccnc2N)c(C)n1C	none
CCCCCNCC(=O)Nc1cccc(C(=O)Nc2cccc(C(F)(F)F)c2)c1	MCF10A rerep inconclusive, KB-V1 cytotox 23µM, KB-3-1 cytotox inconclusive
Cn1cnnc1SCC(=O)NNC(=O)COc1ccc(Cl)cc1	MCF10A rerep 0.58µM, KB-V1 cytotox inconclusive
CC1(C)NC(=O)N(CC(=O)O)C1=O	none
COc1cc(-c2noc(CN3CCN(c4ccccc4)CC3)n2)cc(OC)c1OC	none (no result: MCF10A rerep, hERG WT inh, KCNH2 3.1 block, SW480 rerep)
COC1=C(Br)C(=O)c2ncccc2C1=O	MCF10A rerep 5.2µM, KB-V1 cytotox inconclusive, KB-3-1 cytotox inconclusive, SW480 rerep 2.9µM
Cc1noc2ncnc(Sc3c(Cl)cccc3Cl)c12	MCF10A rerep 4.5µM, KB-V1 cytotox inconclusive, KB-3-1 cytotox inconclusive, SW480 rerep inconclusive
COc1cccc(C(O)c2nc3ccccc3n2C(C)C)c1 (stereo unspecified)	KB-V1 cytotox inconclusive
Cc1cc(C(=O)OCC(=O)NCCC(C)C)c2ccccc2n1	none
Cn1cccc1-c1cc(C(=O)N/N=C/c2ccc([N+](=O)[O-])cc2)[nH]n1	none
COc1ccc(CCCNC(=O)C2CCC(=O)N(CC3CCCCC3)C2)cc1 (stereo unspecified)	hERG WT inh -173.3, KCNH2 3.1 block -168.4 (no result: KB-V1 cytotox, KB-3-1 cytotox)
O=C(Nc1ccc(F)cc1)C1CCCN1S(=O)(=O)c1cccc2nsnc12 (stereo unspecified)	KB-V1 cytotox inconclusive
COc1cc2c(cc1NC(=O)CSc1cccc[n+]1[O-])oc1ccccc12	KB-V1 cytotox 11.6µM, KB-3-1 cytotox inconclusive
CCc1ccccc1NC(=O)c1sc2nc(C)cc(C)c2c1N	MCF10A rerep inconclusive, KB-V1 cytotox inconclusive, SW480 rerep inconclusive
O=C1C=C(Nc2ccccc2C(=O)O)c2ccccc2C1=O	none
Cc1cc(OCC(=O)Nc2ccc(CN3CCOCC3)cc2)ccc1Cl	none (no result: KB-V1 cytotox, KB-3-1 cytotox)
CCOc1ccc(Nc2oc(-c3ccc(Cl)cc3)nc2C#N)cc1	MCF10A rerep 21µM, KB-V1 cytotox inconclusive, KB-3-1 cytotox inconclusive, SW480 rerep inconclusive
Cc1[nH]n2c(=O)c3c(nc2c1-c1ccc(Cl)cc1)CCC3	MCF10A rerep inconclusive, KB-V1 cytotox inconclusive, KB-3-1 cytotox 8.2µM
C/C(=N/NC(=O)CN(c1ccccc1)S(=O)(=O)c1ccccc1)c1ccccc1O	KB-3-1 cytotox inconclusive, SW480 rerep 16µM
Cc1ccc(C(=O)Nc2ccc(Cl)cc2C(F)(F)F)c(Cl)c1	none
CCCN1CCC(=O)N([C@H](CSc2ccc(Br)cc2)c2ccccc2)CC1	hERG WT inh -130.4, KCNH2 3.1 block -115.6
CCc1nc2ccc(C(=O)NC3CCN(Cc4ccccc4)CC3)cn2c1N(CC)Cc1cccc(Br)c1	KB-V1 cytotox 8.2µM, KB-3-1 cytotox inconclusive (no result: MCF10A rerep, hERG WT inh, KCNH2 3.1 block, SW480 rerep)
O=C(CCn1c(=O)c2sccc2n(CC(=O)NCc2ccco2)c1=O)NCc1ccccc1	hERG WT inh -254
O=C(N/N=C/c1c[nH]c2ccccc12)c1ccc2c(c1)OCCO2	MCF10A rerep 16µM, KB-V1 cytotox inconclusive, SW480 rerep inconclusive
CCC12CCC3c4ccc(O)cc4CCC3C1CC(O)C2O (stereo unspecified)	MCF10A rerep 18µM, SW480 rerep inconclusive
OC(CNCC1(N2CCCCC2)CCCCC1)COc1ccc(Cl)cc1Cl (stereo unspecified)	MCF10A rerep inconclusive, hERG WT inh inconclusive, KB-V1 cytotox inconclusive, KCNH2 3.1 block -86, SW480 rerep inconclusive
O=C(O)c1ccc(-c2nc3ccccc3[nH]2)cc1	none
Cc1ccc(OCC(O)CNC2CCCC2)c(C)c1 (stereo unspecified)	none
Cn1nc(-c2ccc(Cl)cc2)c2cc(C(=O)N3CCCC3)sc21	hERG WT inh -143, KCNH2 3.1 block -209, KB-3-1 cytotox inconclusive
O=C(Nc1ccc(-c2noc(CCc3ccccc3)n2)cc1)c1cccnc1	MCF10A rerep 16µM, KB-V1 cytotox 16µM, KB-3-1 cytotox inconclusive
CCN1CCOC(=O)C1CC(=O)Nc1ccc(C)c(Cl)c1 (stereo unspecified)	KB-V1 cytotox inconclusive (no result: MCF10A rerep, hERG WT inh, KCNH2 3.1 block, SW480 rerep)
O=C(NC(=S)Nc1cccc(Cl)c1N1CCCCC1)c1ccco1	MCF10A rerep inconclusive, SW480 rerep 18.4µM
Cc1cccc(C)c1NC(=O)C1(C)CSCC(=O)N1Cc1cccc(C(F)(F)F)c1 (stereo unspecified)	KB-V1 cytotox inconclusive (no result: MCF10A rerep, hERG WT inh, KCNH2 3.1 block, SW480 rerep)
COC(=O)c1ccccc1-c1ccc(/C=N/NC(N)=O)o1	KB-V1 cytotox 5.2µM, KB-3-1 cytotox 15µM
O=S(c1cc(Cl)cc(Cl)c1O)c1cc(Cl)cc(Cl)c1O	MCF10A rerep 13µM, KB-V1 cytotox inconclusive, KB-3-1 cytotox inconclusive (no result: hERG WT inh, KCNH2 3.1 block)
Cc1cccc(N(CC(=O)NC2CCCCC2)C(=O)CCC(=O)Nc2nccs2)c1	none
O=C(CSc1nnc(Cn2nnc(-c3ccccc3)n2)n1-c1ccccc1)Nc1ccc(F)cc1	none
Cc1ccc(S(=O)(=O)CC(N)=O)cc1	MCF10A rerep inconclusive
C=CCN(CC=C)S(=O)(=O)c1ccc2nc(NC(=O)C3CCCO3)sc2c1 (stereo unspecified)	MCF10A rerep inconclusive, KB-V1 cytotox 8.2µM, KB-3-1 cytotox inconclusive, SW480 rerep inconclusive
O=C1N/C(=N\N=C\c2cccs2)SC1Cc1ccc(Cl)cc1Cl (stereo unspecified)	KB-V1 cytotox inconclusive, KB-3-1 cytotox 7.3µM
CN(CC(=O)Nc1ccc(N2CCOCC2)cc1)C(=O)CCc1cc(C(C)(C)C)c(O)c(C(C)(C)C)c1	KB-V1 cytotox 3.7µM
